{"source": "PubChem BioAssay AID624483", "about": "(NMMLSC, 2012)", "note": "Screen size: about 360,000 compounds; about 11,000 (3.1%) were called active. Not shown: some 2% with an inconclusive outcome. Only a selection was taken, and actives are over-represented in it overall. Values without a mark were called inactive. Cut-off read from the data, not from the text of the source: active = fluorescence intensity above about 16000; inconclusive = no clear call, values can overlap the other calls; inactive = below that.", "data": [{"experiment": "compound fluorescence in toxin protease inhibitor counterscreen, primary screen, artefact control for toxin protease inhibitor project, biochemical, multiplex microsphere, HTS (AID 624483)", "settings": "compound autofluorescence counterscreen, microsphere flow cytometry; stronger effect = higher value", "values": [{"smiles": "CCOc1ccc(CN(Cc2ccco2)S(=O)(=O)c2ccc(-n3cnnn3)c(OC)c2)cc1", "fluorescence intensity": 11600}, {"smiles": "O=C(NC(c1ccccc1)c1ccccc1)N1CCN(CCO)CC1", "fluorescence intensity": "20400 (active)"}, {"smiles": "CC1=C(C(=O)OCC2CCCCC2)C(c2ccc(F)cc2)NC(=O)N1", "note": "(stereo not drawn)", "fluorescence intensity": 3520}, {"smiles": "O=C(CC(=O)c1cccnc1)c1ccccc1", "fluorescence intensity": 3800}, {"smiles": "CC(C)C(OC(=O)c1cccs1)C(=O)NC1CCCCC1", "note": "(stereo not drawn)", "fluorescence intensity": 9640}, {"smiles": "Cn1c(=O)c(=O)n(C)c2cc(S(=O)(=O)NCCc3ccccc3)ccc21", "fluorescence intensity": "21300 (active)"}, {"smiles": "Cc1ccc(S(=O)(=O)c2ccc(Cl)cc2)cc1S(=O)(=O)NC(C(=O)O)C(C)C", "note": "(stereo not drawn)", "fluorescence intensity": 1970}, {"smiles": "Cc1ccc(C2SCC(=O)N2c2ccccc2)cc1", "note": "(stereo not drawn)", "fluorescence intensity": 3540}, {"smiles": "CCCCNC(=O)CN1C(=O)NC(Cc2ccccc2)(Cc2ccccc2)C1=O", "fluorescence intensity": 5690}, {"smiles": "CCOC(=O)C1C(=O)NC(N2CCN(c3ccccc3)CC2)=NC1c1ccco1", "note": "(stereo not drawn)", "fluorescence intensity": "23400 (active)"}, {"smiles": "O=C(NCCc1ccccc1)c1cccc(NC(=O)c2ccccc2)c1", "fluorescence intensity": 3070}, {"smiles": "O=C(NC(c1ccc(-c2ccccc2)cc1)c1cnccn1)C1CCN(CCOc2ccc(Cl)cc2Cl)CC1", "note": "(stereo not drawn)", "fluorescence intensity": 4380}, {"smiles": "CC(C)NC(=O)CSc1nnc(COc2ccccc2Cl)o1", "fluorescence intensity": 4480}, {"smiles": "COc1ccc(CN2CCC(C)(Oc3cccc(F)c3)C2)c2ccccc12", "note": "(stereo not drawn)", "fluorescence intensity": 3240}, {"smiles": "CCNC(=O)c1cc2c(c(-c3cccc(-c4cncnc4)c3)n1)[C@H](CCO)N(C(C)=O)C2", "fluorescence intensity": 6050}, {"smiles": "CC1CC(C)CN(C(=O)CSc2nnc(CSc3ncccn3)n2C)C1", "note": "(stereo not drawn)", "fluorescence intensity": 4260}, {"smiles": "C=CCn1c(SCc2ccc(Cl)c(Cl)c2)nnc1C(CO)NC(=O)c1ccc(OC)cc1", "note": "(stereo not drawn)", "fluorescence intensity": 2760}, {"smiles": "CC(=O)N(O)CCCCCNC(=O)CCC(=O)N(O)CCCCCNC(=O)CCC(=O)N(O)CCCCCNC(=O)CCC(=O)O", "fluorescence intensity": 3470}, {"smiles": "CCc1ccccc1NC(=O)CN1CCN(C(=O)c2cc(C3CC3)nn2-c2ccccc2)CC1", "fluorescence intensity": 3950}, {"smiles": "COCCCNC(=O)CNC(=S)N(Cc1cc(OC)c(OC)c(OC)c1)C1CCCC1", "fluorescence intensity": 2570}, {"smiles": "COc1cc(/C=C/C(=O)OCC(=O)NCCCc2ccccc2)ccc1O", "fluorescence intensity": 5380}, {"smiles": "CC(C)(O)C#Cc1ncc(C(F)(F)F)cc1Cl", "fluorescence intensity": 4380}, {"smiles": "O=C1C2(c3ccccc3)CN(CCCO)CC1(c1ccccc1)CN(CCCO)C2", "fluorescence intensity": 10600}, {"smiles": "COc1ccccc1CC1(C)C(=O)Nc2ccc(OC(F)(F)F)cc21", "note": "(stereo not drawn)", "fluorescence intensity": 3460}, {"smiles": "NC(=O)Nc1cccc(C(F)(F)F)c1", "fluorescence intensity": "23300 (active)"}, {"smiles": "CCOC(=O)C1(CCc2ccccc2)CCN(Cc2ccco2)CC1", "fluorescence intensity": 2080}, {"smiles": "O=C(Nc1ccccn1)C1CCN(S(=O)(=O)c2ccc3c(c2)OCCO3)CC1", "fluorescence intensity": 4090}, {"smiles": "Cc1ccc(F)cc1NC(=O)c1cccc(N(C)C)c1", "fluorescence intensity": "23300 (active)"}, {"smiles": "CCc1nc2c(OCc3cccc(OC)c3)cccn2c1N(C)C(=O)C(C)C", "fluorescence intensity": 4100}, {"smiles": "Cc1cc(NC(=O)Nc2ccc(Cl)cc2)n(-c2ccccc2)n1", "fluorescence intensity": 5820}, {"smiles": "O=C(COC(=O)c1ccc(Cl)nc1)NCc1cccs1", "fluorescence intensity": 4330}, {"smiles": "CC(C)CCSc1ncnc2c1oc1nc3c(cc12)COC(C)(C)C3", "fluorescence intensity": "23900 (active)"}, {"smiles": "COc1ccccc1NC(=O)CSc1nc2sc3c(c2c(=O)n1-c1ccccc1)CCN(C)C3", "fluorescence intensity": 7290}, {"smiles": "CCn1c2ccccc2c2cc(NC(=O)C/C(C)=N/NC(=O)c3ccccc3N)ccc21", "fluorescence intensity": "23100 (active)"}, {"smiles": "C/C(=N\\c1nc2ccccc2n1C)c1cc(Cl)ccc1O", "fluorescence intensity": 3250}, {"smiles": "CCOC(=O)C(C)Sc1nc2ccccc2c(=O)n1CC1CCCCC1", "note": "(stereo not drawn)", "fluorescence intensity": "19900 (active)"}, {"smiles": "NC(c1csc(NC(=O)Nc2cccc(C(F)(F)F)c2)n1)C1CCCCC1", "note": "(stereo not drawn)", "fluorescence intensity": 2870}, {"smiles": "CSc1nc(-c2ccco2)nn1C(=O)c1ccccc1Cl", "fluorescence intensity": 4950}, {"smiles": "COC(=O)[C@]12CCCCC=C1N(Cc1cccc3ccccc13)C(=O)[C@H](CC(=O)N1CCOCC1)C2", "fluorescence intensity": 4200}, {"smiles": "Brc1ccc(C2CC(c3ccccc3)=Nc3ccccc3N2)cc1", "note": "(stereo not drawn)", "fluorescence intensity": 2950}, {"smiles": "C=CCn1c(C)cc(C2=NNC(=NCC)SC2)c1C", "fluorescence intensity": 2100}, {"smiles": "CCOc1ccccc1N1C(=O)CC(Sc2nccc(C)n2)C1=O", "note": "(stereo not drawn)", "fluorescence intensity": 4180}, {"smiles": "CCc1nc2ccc(C(=O)Nc3cc(-c4ccccc4)ccc3OC)cn2c1N(CC)CC(=O)N(C)C", "fluorescence intensity": 3600}, {"smiles": "COCC(C)n1c(SCC(=O)NC2CCCCC2C)nc2ccccc2c1=O", "note": "(stereo not drawn)", "fluorescence intensity": 2940}, {"smiles": "CC(=O)c1cccc(NC(=O)[C@@H](NC(N)=O)C(C)C)c1", "fluorescence intensity": 3400}, {"smiles": "O=C(CN1CCN(S(=O)(=O)c2ccc(Cl)s2)CC1)N1CCCCC1", "fluorescence intensity": 2870}, {"smiles": "Cc1cc(N2C(=O)c3ccc(C(=O)NCc4ccccc4)cc3C2=O)no1", "fluorescence intensity": "17400 (active)"}, {"smiles": "CCOC(=O)C1(CCOc2ccccc2)CCN(Cc2cc(OC)cc(OC)c2)CC1", "fluorescence intensity": 3960}, {"smiles": "CC(C)Cn1cnc2c1c(=O)n(CC(=O)NN)c(=O)n2Cc1ccccc1", "fluorescence intensity": 4610}, {"smiles": "COc1cccc(OCCOc2cccc(/C=N/n3cnnc3)c2)c1", "fluorescence intensity": "23900 (active)"}, {"smiles": "O=C(CCn1c(=S)[nH]c2ccccc2c1=O)NCCCN1CCCC1=O", "fluorescence intensity": "22700 (active)"}, {"smiles": "CN1C(=O)CC(N2CCN(c3ccccn3)CC2)C1=O", "note": "(stereo not drawn)", "fluorescence intensity": "20700 (active)"}, {"smiles": "CCc1nc2c(OCc3ccc(Cl)cc3Cl)cccn2c1N(C)C(=O)C(C)C", "fluorescence intensity": 4460}, {"smiles": "COc1cccc(NC(=O)Nc2ccc(F)cc2)c1", "fluorescence intensity": 3940}, {"smiles": "Cc1cc(NC(=O)CSc2ncc(C(F)(F)F)cc2Cl)no1", "fluorescence intensity": 3110}, {"smiles": "CCOC(=O)C1CCN(C(=O)Cc2c(C(=O)O)[nH]c3ccccc23)CC1", "fluorescence intensity": "24500 (active)"}, {"smiles": "COc1ccccc1-c1cc2nc(NCc3cccc(Cl)c3)ccn2n1", "fluorescence intensity": 3660}, {"smiles": "O=C(NCc1ccc2c(c1)OCO2)C12CC3CC(CC(C3)C1)C2", "fluorescence intensity": "21300 (active)"}, {"smiles": "CC(C)(C(=O)N1CCC1(C)C(=O)NS(=O)(=O)c1ccc(Br)cc1)c1ccccc1", "note": "(stereo not drawn)", "fluorescence intensity": 3370}, {"smiles": "O=C(O)Cc1ccc(NC(=O)c2cccs2)cc1", "fluorescence intensity": "19700 (active)"}, {"smiles": "CCOC(=O)[C@]12CCCC=C1N(Cc1cccc3ccccc13)C(=O)[C@H](CC(=O)NCC13CC4CC(CC(C4)C1)C3)C2", "fluorescence intensity": 5880}, {"smiles": "O=c1oc2ccccc2c(CNc2ccccc2)c1[N+](=O)[O-]", "fluorescence intensity": 3710}, {"smiles": "Cc1c(S(=O)(=O)NCc2ccccc2)c(=O)n(C)c(=O)n1C", "fluorescence intensity": 4270}, {"smiles": "Cc1cc(C)n2c(Nc3c(C)cccc3C)c(CCc3ccccc3)nc2n1", "fluorescence intensity": 5430}, {"smiles": "O=C(O)CCC(=O)N(Cc1ccco1)c1nc(-c2ccccc2)cs1", "fluorescence intensity": "22500 (active)"}, {"smiles": "Cc1nccn1-c1ccc(NC(=O)[C@H]2O[C@@H](n3ccc(=O)[nH]c3=O)[C@H](O)[C@@H]2O)cc1", "fluorescence intensity": 5140}, {"smiles": "Oc1ccc(-n2nnnc2SCc2c(F)cccc2Cl)cc1", "fluorescence intensity": 3260}, {"smiles": "CC1(Oc2cccc(F)c2)CCN(Cc2ccccc2OC(F)F)C1", "note": "(stereo not drawn)", "fluorescence intensity": 4130}, {"smiles": "CCOc1c(Nc2cccc(Cl)c2)c(=O)c1=O", "fluorescence intensity": 4070}, {"smiles": "COc1ccc(N2CCN(C(=O)CCc3nc(-c4ccc(C)cc4)no3)CC2)cc1", "fluorescence intensity": 3440}, {"smiles": "Cc1ccc(S(=O)(=O)N(Cc2cc3ccccc3[nH]c2=O)CC2CCCO2)cc1", "note": "(stereo not drawn)", "fluorescence intensity": 3240}, {"smiles": "N=c1c2c3c(sc2ncn1CCCN1CCOCC1)CCCCC3", "fluorescence intensity": 6250}, {"smiles": "Cc1ccc(SCc2cc(=O)[nH]c(N3CCCCC3)n2)cc1", "fluorescence intensity": 4420}, {"smiles": "CC(C)CC(=O)Nc1nnc(S(=O)(=O)N(C)c2ccc(Cl)cc2)s1", "fluorescence intensity": 4020}, {"smiles": "CC(C)(C)OC(=O)N(Cc1ccccc1)Cc1ccc(OCc2cccc(NC(=O)c3ccccc3)c2)cc1", "fluorescence intensity": 3640}, {"smiles": "COC(=O)CN1C(=O)C2(C(C(=O)OC)=C(N)Oc3ccccc32)C2=C1CC(C)(C)CC2=O", "note": "(stereo not drawn)", "fluorescence intensity": "23500 (active)"}, {"smiles": "Cc1cccnc1C(NC(=O)C1CCN(Cc2ccc(Cl)c(Cl)c2)CC1)c1ccc(Cl)cc1", "note": "(stereo not drawn)", "fluorescence intensity": 3480}, {"smiles": "CCCN1Cc2cccc(C(=O)Nc3ccc(S(=O)(=O)N4CCCCCC4)cc3)c2C1=O", "fluorescence intensity": 10600}, {"smiles": "O=C(c1ccco1)N1CCN(C(=O)C2c3ccccc3Oc3ccccc32)CC1", "fluorescence intensity": 10300}, {"smiles": "O=C(Nc1nc(-c2ccc3c(c2)OCO3)cs1)c1ccncc1", "fluorescence intensity": "23200 (active)"}, {"smiles": "COc1ccc(CNC(=O)C2CC(c3ccc(C(F)(F)F)cc3)=NO2)cc1", "note": "(stereo not drawn)", "fluorescence intensity": 4040}, {"smiles": "CCOC(=O)C1CCN(C(=O)Nc2ccc(Cl)cc2)CC1", "fluorescence intensity": 2770}, {"smiles": "COCCOC(=O)C1=C(C)NC(=O)CC1c1cc2c(cc1Br)OCO2", "note": "(stereo not drawn)", "fluorescence intensity": "22200 (active)"}, {"smiles": "Cn1c(CC(=O)Nc2ccc(F)cc2)nnc1SCC(=O)NC1CCCCC1", "fluorescence intensity": 3940}, {"smiles": "Cc1ccc(NC(=O)c2ccco2)cc1", "fluorescence intensity": 3370}, {"smiles": "O=C(CSc1nnc(-c2ccncc2)n1-c1ccc(Cl)cc1)Nc1ccc(C(=O)O)cc1", "fluorescence intensity": 3940}, {"smiles": "CC1CCCN(C(=O)Cn2c(=O)oc3ccccc32)C1", "note": "(stereo not drawn)", "fluorescence intensity": 3850}, {"smiles": "Cc1ccc(C(=O)O)cc1S(=O)(=O)NCC1CCCO1", "note": "(stereo not drawn)", "fluorescence intensity": 8490}, {"smiles": "CN1OC[C@@H]2CN(C(=O)C(C)(C)C)[C@H](c3ccc(-n4ccnc4)cc3)C[C@@H]21", "fluorescence intensity": 4320}, {"smiles": "O=C(NCc1ccc2c(c1)OCO2)c1ccc(Cl)s1", "fluorescence intensity": 3620}, {"smiles": "COc1cccc(C(=O)NNC(=O)/C=C/c2ccccc2)c1", "fluorescence intensity": 6790}, {"smiles": "O=C(NC1CCCC1)c1ccc(Br)s1", "fluorescence intensity": "17100 (active)"}, {"smiles": "O=C(O)c1ccccc1Cc1ccc(F)c2ccccc12", "fluorescence intensity": 3460}]}]}
